M1 ag: human M1 muscarinic receptor agonism | P11229 | AID 588814 | 360,000 compounds, 0.33% hits | CHO-K1 hM1, Fluo-8 calcium fluorescence, agonist mode; 0% DMSO, 100% acetylcholine EC100 | activation, % at 3 µM;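 active means activation above the run's mean compound activation plus 3 SD, cut at about 16% in these data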;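 further: peak over basal fluorescence ratio within a 140 s kinetic read after compound addition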
Target sequence (P11229 whole entry, looked up): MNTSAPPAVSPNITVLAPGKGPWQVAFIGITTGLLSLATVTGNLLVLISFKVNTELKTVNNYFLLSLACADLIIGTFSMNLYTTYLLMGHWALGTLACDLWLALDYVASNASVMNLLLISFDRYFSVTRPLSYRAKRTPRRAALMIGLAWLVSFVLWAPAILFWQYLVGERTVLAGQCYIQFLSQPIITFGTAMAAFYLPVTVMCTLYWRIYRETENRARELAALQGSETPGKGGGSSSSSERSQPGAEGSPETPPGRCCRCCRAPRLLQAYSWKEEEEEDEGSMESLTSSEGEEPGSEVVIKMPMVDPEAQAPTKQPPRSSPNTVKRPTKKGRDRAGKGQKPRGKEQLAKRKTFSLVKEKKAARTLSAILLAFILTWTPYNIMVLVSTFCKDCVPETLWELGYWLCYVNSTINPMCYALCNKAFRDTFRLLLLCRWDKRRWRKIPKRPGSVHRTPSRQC
CHO-K1 Ca ag: M1 agonist counterscreen hit in parental CHO-K1 cells. Fluo-8 calcium fluorescence; scaled to maximal ATP response, vehicle zero. activation, % at 3 µM. 360,000 compounds, 0.48% hits; in the data active means activation above about 15%;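 further: untransfected CHO-K1 host cells lacking M1 receptor as counterscreen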
M1 PAM parental: counter-screen for M1 PAMs: effect in parental CHO-K1 cells; ATP EC20, Fluo-8 calcium fluorescence; 0% at ATP EC20, 100% at ATP max; activation, % at 3 µM; 360,000 compounds, 0.02% hits;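 active means activation above the run cutoff, the mean activation of all test compounds plus 3 SD, cut at about 40% in these data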;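 further: peak over basal fluorescence ratio in a 140 s read after ATP addition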
CHO-K1 Ca antag: M1 antagonist counterscreen hit in parental CHO-K1 cells; ATP-induced calcium, Fluo-8 fluorescence; inhibition, % at 3 µM; 360,000 compounds, 0.6% hits;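 active means inhibition above a per-plate cutoff, the plate's mean sample inhibition plus 3 SD, cut at about 24% in these data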;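 further: 0% = DMSO plus EC80 ATP and 100% = DMSO alone without ATP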
M1 antag: human CHRM1 antagonism; CHO-K1 hM1, Fluo-8 calcium fluorescence, ACh EC80 antagonist; inhibition, % at 3 µM; 360,000 compounds, 1.3% hits; AID 588852;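 active means percent inhibition above its own plate's cutoff, namely the mean of that plate's compound wells plus 3 SD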;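 further: peak over basal fluorescence ratio during 140 s after agonist addition; 0% = ACh EC80 plus DMSO and 100% = DMSO alone without agonist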
CHRM1 PAM: human CHRM1 positive allosteric modulation; CHO-K1 hM1, Fluo-8 calcium fluorescence, ACh EC20; 0% = ACh EC20, 100% = maximal ACh; activation, % at 3 µM; 360,000 compounds, 0.088% hits; AID 588819; in the data active means activation above about 19%, passing the limit was not always enough
* hit, by the source's call; . = not tested or not shown. Shown are actives, neighbours in structure and some others; about 2.4% of the full set was active somewhere.

SMILES	M1 ag	CHO-K1 Ca ag	M1 PAM parental	CHO-K1 Ca antag	M1 antag	CHRM1 PAM
CN(C)CCNC(=O)/C=N/O	26*	0	-1	0	1	-9
Cc1ccc(OCCN2CCN(c3ncnc4sc(C)c(C)c34)CC2)cc1	-4	7	13	16	17*	-11
CN(C)CCOC(C1CCCCC1)C1CCCCC1	-5	9	36	-17	49*	-20
CCn1ccnc1CN1CCc2c([nH]c3ccccc23)C1C(C)(C)C (stereo not drawn)	-14	23*	15	12	5	-13
CC(C)c1ccccc1OCCCCCN1CCOCC1	-8	1	3	0	62*	-25
O=C(/C(=C\c1ccccc1)c1nc2ccccc2[nH]1)c1ccc(Cl)cc1	-7	1	19	-16	1	-15
Cc1ccc(C)c(NC(=O)C(c2ccccc2)N2CCN(CC(=O)N3CCOCC3)CC2)c1 (stereo not drawn)	-1	2	21	-14	-5	7
CCCOc1ccc(C(O)(CCC)CCN2CCCCC2)cc1 (stereo not drawn)	-5	1	-3	4	66*	-23
CCCCc1c(-c2ccc(F)cc2)ncn1CCc1ccccc1OC	.	0	-8	3	.	.
CCOC(=O)C1=C[C@@H](C(C)(C)C)N(S(=O)(=O)c2ccc(C)cc2)[C@H]1c1ccc(C)cc1	-5	1	15	13	25	-15
CN(C)/C=N/c1sc2c(c1C#N)CC(C)(C)NC2(C)C	-3	0	6	-10	-17	23*
CCOC(=O)C1CCN(CC(=O)Nc2ccc(S(=O)(=O)N3CCC(C)CC3)cc2)CC1	-8	3	-24	2	10	-3
Cc1ccc(CC(=O)N2CCN(C(=O)C3CCCO3)CC2)cc1 (stereo not drawn)	-1	0	10	3	7	0
COc1ccc(NC(=O)Nc2ccc3c(c2)N(C)C(=O)CS3)cc1OC	2	4	-6	-6	-8	-4
Cc1ccc(S(=O)(=O)N2CCN(C)CC2)cc1C	-5	0	-1	-2	0	-2
CCN(CC)CCOC(=O)c1ccc(NC(=O)CCCN2C(=O)/C(=C\c3cccs3)SC2=S)cc1	-5	1	6	2	43*	-21
CC1(O)c2ccccc2C(=O)N1CCc1ccccc1F (stereo not drawn)	-5	0	20	-12	-9	2
CN(Cc1cn(Cc2cccc(Cl)c2)nn1)C1CN(Cc2cn(Cc3cccc(Cl)c3)nn2)S(=O)(=O)C1 (stereo not drawn)	.	4	14	-15	.	.
Cc1ccc2cc(S(=O)(=O)NCCCN3CCOCC3)ccc2c1	-12	19*	23	-1	4	8
CN1CCC(=C2c3ccccc3CCc3sccc32)CC1	-4	2	17	-3	98*	-26
CC1(C)CC(NC(=O)c2cccc(Cl)c2)CC(C)(C)N1	-3	0	-17	2	-5	5
N#C/C(=N\Nc1ccc(Cl)cc1)C(=O)c1ccccc1	7	7	-3	31*	15	-2
CC(=O)c1cccc(NC(=S)NC(=O)Cc2ccc(Cl)cc2)c1	21*	9	34	-12	-3	12
COc1cc(CC(=O)OCC(=O)Nc2sccc2C(N)=O)cc(OC)c1OC	2	16*	-6	8	13	-9
Cc1ccc(S(=O)(=O)N2C[C@H]3C(=O)C[C@@H](c4ccccc4F)N(S(=O)(=O)c4ccc(C)cc4)[C@H]3C[C@H]2c2ccccc2F)cc1	11	0	-5	29*	-15	18
SMILES	M1 ag	CHO-K1 Ca ag	M1 PAM parental	CHO-K1 Ca antag	M1 antag	CHRM1 PAM
CC(C)c1nc(=S)n(-c2ccccc2)[nH]1	0	0	-7	28*	0	3
CC12CCC(=O)C=C1CCC1C2C(O)CC2(C)C(c3csc(N)n3)CCC12 (stereo not drawn)	-4	1	2	1	42*	-29
COc1ccc(N2CCN(C(=O)CCS(=O)(=O)c3ccc(OC)cc3)CC2)cc1	-5	3	20	-11	2	-1
COc1ccccc1CN1CCC(CNS(=O)(=O)c2cc(-c3cc(C)no3)ccc2OC)CC1	-6	1	1	-18	93*	-24
COc1ccccc1OCC(=O)N/N=C1\CCCCc2ccccc21	-3	3	2	-10	-7	6
COC(C(=O)Nc1ccc(S(=O)(=O)Nc2ccc(F)cc2)cc1)c1ccccc1 (stereo not drawn)	18*	10	37	-1	3	7
CN(Cc1nccn1C)C(=O)c1ccc2nc(Cc3ccccc3F)oc2c1	-6	1	6	-12	48*	-22
O=C(Nc1cccc(-c2nc3ccccc3o2)c1)c1ccc(N2C(=O)C3C4C=CC(C4)C3C2=O)cc1 (stereo not drawn)	1	3	18	-7	37*	-11
Fc1c(F)c(F)c(CSc2nc3ccccc3[nH]2)c(F)c1F	-3	1	10	-7	5	-3
O=c1cc2c(nn1Cc1cccc(Cl)c1)-c1ccccc1CC2	-5	3	1	47*	-13	-8
Cc1cc(C)c2nc(N3CCC(C(=O)NCCCN4CCCCC4)CC3)sc2c1	-5	0	11	13	76*	-20
Clc1ccc(-c2cn(-c3ccccc3)c3[n+]2CCS3)cc1	-13	0	25	-11	58*	-33
CC(C)c1ccc(CN2CCC(C)(Oc3ccc(Cl)cc3)C2)cc1 (stereo not drawn)	-6	1	18	-8	-9	6
Cc1ccc(N/C(N)=N/c2nc(C)cc(N3CCCCC3)n2)c(C)c1	-10	11	4	25*	34*	-32
O=C(COc1ccccc1)N1c2ccccc2Sc2ccccc21	-9	2	22	-12	15	-16
CC(=O)Nc1ccc(C(=O)COC(=O)C2CC2)c(F)c1	5	0	-30	28*	0	10
COc1ccccc1C(=O)Nc1ccc2c(c1)OCCO2	-3	1	-2	-6	-5	4
CC(C)(O)C#Cc1ccc(CN2CCN(C3CCCCC3)C(CCO)C2)s1 (stereo not drawn)	-13	0	17	-12	18	-28
CCN(CC)CCOC(=O)CCc1cccc2ccccc12	-3	1	16	-11	11	-13

High-throughput results (PubChem BioAssay)
